# Source: PubChem BioAssay (EPA / NIEHS)
# Results filed as inconclusive are left out. Calls of active or inactive are those of the source. Rule for the calls, unless noted: active = hit-call score of the fitted dose curve at least 0.9, where 1 is the maximum; inactive = score below 0.9.
# Assays:
# [1] = UKN2_HCS_IMR90_cell_viability: Viability Assessment in the University of Konstanz (UKN) Leist Lab Neural Crest Cell Migration Assay in human induced IMR90 Pluripotent Stem Cells (UKN2) (AID 2284233);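 note: viability of neural crest cells differentiated from IMR90 iPSC measured by calcein-AM fluorescence imaging; cells exposed to compound for 24 h after a 24 h migration phase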
# Outline: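 Human IMR90-derived neural crest cells were allowed to migrate for 24 h into a cell-free zone, then exposed to test chemicals for 24 h. Calcein-AM and Hoechst staining with high-content imaging gave viability, analysed against DMSO baseline.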
# [2] = CCTE_Mundy_HCI_Cortical_NOG_BPCount: CCTE's Neurite Outgrowth Assay in rat cortical cells for Branch Point Count, Mundy Lab (AID 2284237);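 note: branch points counted about two days after chemical exposure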
# Outline: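 Measured 50.33 h after dosing, this morphology endpoint uses rat primary cortical cultures labelled for betaIII-tubulin. Branch points are quantified by high-content imaging, with DMSO as negative control and baseline.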
# [3] = CCTE_Mundy_HCI_hNP1_CellTiter: CCTE's Cell Titer-Glo 2 Assay in human neuroprogenitor cells for Viability, Mundy Lab (AID 2284241; active = hit-call score of the fitted dose curve at least 0.9, where 1 is the maximum;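 note: a hit is a drop in ATP luminescence versus DMSO meaning reduced viability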)
# Outline: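 Human neural progenitor cells (hNP1, WA09-derived) were plated on poly-L-ornithine/laminin and grown 40 to 44 hours at 37 °C, 5% CO2 before chemical addition. Twenty-four hours later, ATP was measured by CellTiter-Glo luminescence; loss of signal versus DMSO indicates reduced viability.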
# [4] = IUF_NPC2c_oligodendrocyte_migration_120hr: Leibniz Research Institute for Environmental Medicine (IUF) 120-hour Neural Progenitor Cell Migration Assay for Oligodendrocyte Migration (NPC2c) (AID 2284297);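 note: O4-positive oligodendrocyte migration distance divided by radial glia migration distance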
# Outline: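 Using fetal brain neural progenitor spheres differentiating in N2 medium at 37C, compounds were present for 120 h. Oligodendrocyte migration distance, normalized to radial glia migration, was measured from imaged O4 staining.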
# [5] = IUF_NPC2a_radial_glia_migration_120hr: Leibniz Research Institute for Environmental Medicine (IUF) 120-hour Neural Progenitor Cell Migration Assay for Radial Glia Migration (NPC2a) (AID 2284298)
# Outline: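 Exposure of 0.3 mm primary hNPC spheres runs day 0 to 120 h with a half-volume medium change at day 3. Fixed cells get Hoechst staining; high-content analysis of nuclear positions yields radial glia migration distance per well, compared against DMSO controls.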
# [6] = IUF_NPC2a_radial_glia_migration_72hr: Leibniz Research Institute for Environmental Medicine (IUF) 72-hour Neural Progenitor Cell Migration Assay for Radial Glia Migration (NPC2a) (AID 2284299)
# Outline: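 Primary hNPC spheres, fetal brain GW 16-19, on PDL/laminin; DMEM/F12 3:1 + 1% N2. Compound dosed day 0, 7 conc. + SC, half-medium refresh day 3. 72 h brightfield, migration distance core-to-front (um), 4 directions averaged.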
# [7] = IUF_NPC2b_neuronal_migration_120hr: Leibniz Research Institute for Environmental Medicine (IUF) 120-hour Neural Progenitor Cell Migration Assay for Neuron Migration (NPC2b) (AID 2284300)
# Outline: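 Fetal human NPC spheres migrate on PDL/laminin during 120 h compound treatment; neuronal migration distance, glia-normalized, scored versus DMSO control.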
# [8] = IUF_NPC3_neuronal_differentiation_120hr: Leibniz Research Institute for Environmental Medicine (IUF) 120-hour Neuronal Differentiation Assay (NPC3) (AID 2284301)
# Outline: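 Single 0.3 mm neurospheres from human fetal cortex were plated in differentiation medium containing test compound. Medium was half-replaced on day 3. After 120 h cells were fixed, immunostained and imaged, and neuronal fraction was scored against DMSO control.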
# [9] = IUF_NPC4_neurite_length_120hr: Leibniz Research Institute for Environmental Medicine (IUF) 120-hour Neuronal Morphology Assay for Neurite Length (NPC4) (AID 2284302)
# Outline: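 Read-out is mean neurite length in µm of TUBB3-positive neurons, skeletonized from high-content fluorescence images after 120 h. Single 0.3 mm primary human neural progenitor spheres differentiated on poly-D-lysine/laminin under continuous compound exposure; DMSO was baseline.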
# [10] = IUF_NPC5_oligodendrocyte_differentiation_120hr: Leibniz Research Institute for Environmental Medicine (IUF) 120-hour Oligodendrocyte Differentiation Assay (NPC5) (AID 2284304; active = hit-call score of the fitted dose curve at least 0.9, where 1 is the maximum;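 note: primary human fetal neural progenitor spheres plated to migrate and differentiate; share of O4-positive cells among Hoechst nuclei found by CNN image analysis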)
# Outline: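 After plating on poly-D-lysine/laminin, fetal-derived hNPC spheres differentiated for 120 h at 37C in compound-containing N2 medium, refreshed by half on day 3. O4 immunostaining over Hoechst nuclei in the migration zone gave oligodendrocyte percentage relative to DMSO.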
# [11] = IUF_NPC4_neurite_area_120hr: Leibniz Research Institute for Environmental Medicine (IUF) 120-hour Neuronal Morphology Assay for Neurite Area (NPC4) (AID 2284305; active = hit-call score of the fitted dose curve at least 0.9, where 1 is the maximum)
# Outline: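 Neurite area is read out as the mean pixel area, excluding nuclei, of skeletonized TUBB3-positive neurons imaged after 120 h. Primary human neural progenitor spheres differentiated on poly-D-lysine/laminin with compound present from day 0. Activity was referenced to DMSO controls.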
# [12] = IUF_NPC2-5_cytotoxicity_72hr: Cytotoxicity Assessment at 72 hours in the Leibniz Research Institute for Environmental Medicine (IUF) Neural Progenitor Cell Migration and Differentiation Assay for Cytotoxicity (NPC2-5) (AID 2284306; active = hit-call score of the fitted dose curve at least 0.9, where 1 is the maximum;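 note: LDH release into supernatant measured by resorufin fluorescence marking membrane damage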)
# Outline: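 Membrane integrity loss was scored from fluorescence (RFU) of resorufin generated by LDH in culture supernatant, 72 h after dosing. Differentiating human progenitor spheres received seven serial compound concentrations alongside a solvent control.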
# [13] = IUF_NPC2-5_cytotoxicity_120hr: Cytotoxicity Assessment at 120 hours in the Leibniz Research Institute for Environmental Medicine (IUF) Neural Progenitor Cell Migration and Differentiation Assay (NPC2-5) (AID 2284307; active = hit-call score of the fitted dose curve at least 0.9, where 1 is the maximum;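 note: LDH released into supernatant as membrane damage marker via resorufin fluorescence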)
# Outline: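 Membrane-integrity loss is quantified by LDH in supernatant after five days of exposure of migrating, differentiating human fetal NPC spheres; seven serially diluted concentrations are tested with DMSO kept at or below 0.1%.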
# [14] = IUF_NPC2-5_cell_number_120hr: Cell Number Assessment at 120 hours in the Leibniz Research Institute for Environmental Medicine (IUF) Neural Progenitor Cell Migration and Differentiation Assay (NPC2-5) (AID 2284308);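 note: count of Hoechst-stained nuclei in migration zone around plated human neural progenitor spheres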
# Outline: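 Seven-point serial dilutions plus solvent control were applied to plated 0.3 mm hNPC spheres at differentiation start, with medium half-replaced at day 3. Nuclei positive for Hoechst in the migration zone were enumerated at 120 h.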
# [15] = IUF_NPC2-5_viability_120hr: Viability Assessment at 120 hours in the Leibniz Research Institute for Environmental Medicine (IUF) Neural Progenitor Cell Migration and Differentiation Assay (NPC2-5) (AID 2284312)
# Outline: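 Alamar blue resorufin fluorescence read after 5 days of differentiation, with compound present from day 0 and replenished at day 3. Primary hNPC spheres on laminin-coated plates, 37C; seven concentrations plus solvent control, fitted against DMSO.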
# [16] = IUF_NPC1_cytotoxicity_72hr: Cytotoxicity Assessment at 72 hours in the Leibniz Research Institute for Environmental Medicine (IUF) Neural Progenitor Cell Proliferation Assay (NPC1) (AID 2284332; active = hit-call score of the fitted dose curve at least 0.9, where 1 is the maximum;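 note: rising LDH signal means more cytotoxicity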)
# Outline: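 Spheres of primary human neural progenitors are plated one per well on day 0 in growth-factor medium and dosed at once. After three days at 37C, supernatant LDH is measured fluorimetrically via resazurin reduction.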
# [17] = CCTE_Mundy_HCI_iCellGluta_NOG_NeuronCount: CCTE's Neurite Outgrowth Assay in iCellGluta cells for Neuron Count, Mundy Lab (AID 2284340; active = hit-call score of the fitted dose curve at least 0.9, where 1 is the maximum;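 note: cells fixed about 48 h after compound addition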)
# Outline: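 Neuron count read by automated high-content imaging of Hoechst 33342 and betaIII-tubulin/Alexa Fluor-488 labelling in human iPSC glutamatergic neurons. Activity fitted relative to DMSO.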
# [18] = CCTE_Mundy_HCI_iCellGluta_NOG_NeuriteCount: CCTE's Neurite Outgrowth Assay in iCellGluta cells for Neurite Count, Mundy Lab (AID 2284342; active = hit-call score of the fitted dose curve at least 0.9, where 1 is the maximum;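 note: chemical exposure about 48 hours starting 2 hours after plating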)
# [19] = CCTE_Shafer_MEA_acute_spike_number: CCTE's Neural Acute Assay for Total Number of Spikes, Shafer Lab (AID 2284008);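 note: curve fitted for decrease in spike count so AC50 reflects inhibitors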
# Outline: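 Using an adaptive detector set to 8x rms noise, spikes were counted in 40-min windows before and after compound addition (0.03-40 uM) to rat cortical networks at 37 C; the well-level change from baseline was analysed relative to DMSO.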
# [20] = CCTE_Shafer_MEA_acute_firing_rate_mean: CCTE's Neural Acute Assay for Mean Firing Rate, Shafer Lab (AID 2284009);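 note: analyzed for loss of signal so actives lower firing rate relative to DMSO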
# Outline: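 Percent change in well-mean firing rate was derived from extracellular spikes detected at 8x rms noise (300-5000 Hz band-pass) before and after a 40-min compound exposure. Cultures were primary rat cortical neurons, tested at 0.03-40 uM.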
SMILES,outcome [1],AC50 [2],AC50 [3],AC50 [4],AC50 [5],AC50 [6],AC50 [7],AC50 [8],AC50 [9],AC50 [10],AC50 [11],AC50 [12],AC50 [13],AC50 [14],AC50 [15],outcome [16],AC50 [17],AC50 [18],AC50 [19],AC50 [20]
Cc1c(O)cccc1C(=O)N[C@@H](CSc1ccccc1)[C@H](O)CN1C[C@H]2CCCC[C@H]2C[C@H]1C(=O)NC(C)(C)C,inactive,15.4 µM (active),11.1 µM (active),12.7 µM (active),8.08 µM (active),13.4 µM (active),19.9 µM (active),7.87 µM (active),7.21 µM (active),0.596 µM (active),8.75 µM (active),14.5 µM (active),9.82 µM (active),8.12 µM (active),7.38 µM (active),inactive,39.4 µM (active),37.4 µM (active),,
CN(C)C(=O)C(CCN1CCC(O)(c2ccc(Cl)cc2)CC1)(c1ccccc1)c1ccccc1,,,,,,,,,,,,,,,,,,,0.291 µM (active),0.291 µM (active)
